SF1 inhibitor: inhibitors of human SF-1, primary screen, cell-based, CHO-K1, Gal4-SF-1 LBD, luciferase luminescence. CHO-K1 Gal4-SF-1 LBD luciferase reporter. AID 525, 2006. actives 0.55% (n = 65,000). inhibition, % at 10 µM. Steroidogenic factor 1 (Homo sapiens), Q13285;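 active = inhibition above the mean inhibition of all tested compounds plus 3 SD, cut at about 48% in these data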;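 also: 0% = SF-1 transfected cells with DMSO and 100% = mock-transfected cells lacking SF-1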
* marks the source's active call; other numbers are inactive results. Many of the other results were omitted from the sample, so hits are more common in it than they were.

SMILES	SF1 inhibitor
COC(=O)c1ccc(C(=O)OC)c(NC(=O)CSc2nnc(-c3ccccc3Cl)o2)c1	3
COc1cccc(CNC(=O)c2nnn(CC(=O)Nc3ccc(C)c(C)c3)c2N)c1	56*
O=C(CSc1ccccn1)N1CCN(c2ccccc2)CC1	-1
O=C(NCc1ccc(F)cc1)C1C2C=CC3(CN(Cc4cccnc4)C(=O)C13)O2 (centres undefined)	-1
CCOc1ccccc1NC(=O)c1cccc(NC(=O)c2ccco2)c1	1
CC(=O)Oc1c(S(=O)(=O)c2ccc(C)cc2)c(C)nn1-c1ccccc1	-10
O=C(NCC1CCCO1)c1ccc2nc(N3CCCCC3)sc2c1 (centres undefined)	-54
CCSc1nnc(NC(=O)c2ccccn2)s1	55*
COc1ccc(-n2ccnc2SCC(=O)NCc2ccc3c(c2)OCO3)cc1	-6
COc1ccc(NC(=O)C2CCN(c3nc(C)nc4c3CCC4)CC2)cc1	-11
COC(=O)c1c(-c2cccnc2)csc1NC(=O)c1cc(C)on1	-80
O=C(CN1CCOc2ccccc21)NC1CC1	-20
COC(=O)c1ccc(C(c2c(N)n(Cc3ccccc3)c(=O)n(C)c2=O)N2CCOCC2)cc1 (centres undefined)	0
Cc1ccc(S(=O)(=O)NCC(=O)OCN2C(=O)c3ccccc3C2=O)cc1	1
CCOC(=O)c1[nH]c(C)c(C(=O)Nc2ccccc2F)c1C	-83
CCOC(=O)CNc1nc(OCC#N)nc(N2CCOCC2)n1	3
CCOC(=O)c1c(C)[nH]c(C(=O)Nc2ccc3c(c2)OCO3)c1C	-132
CN(Cc1ccco1)C(=O)c1ccc(N2CCCC2=O)cc1	-10
Cc1cc(C)c(C(=O)CSc2n[nH]c(=O)n2C2CC2)cc1C	12
CCc1nc(C)c(-c2ccccc2)c(=O)[nH]1	-10
COCCNC(=O)CSCc1nc(-c2ccc(SC)cc2)oc1C	90*
COc1cc(CSc2nnnn2-c2ccc(C)cc2)cc(OC)c1OC	62*
CC12CC(NC(=O)N1c1ccc(C(=O)N3CCN(c4ccc(F)cc4)CC3)cc1)c1ccccc1O2 (centres undefined)	-2
COCCn1c(SCCN2CCCCC2)nc2ccccc2c1=O	-7
Cc1ccc(Cl)cc1N1CCN(Cc2nc3c(c(=O)[nH]c(=O)n3C)n2Cc2ccccc2F)CC1	-2
CN1CCN(c2nc(-c3ccccc3)nc3c2oc2ccccc23)CC1	5
Cc1cc(NO)nc(-c2ccc(Br)cc2)n1	-64
Cc1cccc(N2CCN(C(=O)CSCc3c(C)noc3C)CC2)c1C	50*
C=CCOC(=O)CN1C(=O)c2ccccc2C1=O	2
Cc1cccc(CN2CCN(CC(=O)NCc3ccc(F)cc3)C2=O)c1	3

From PubChem
